Assay outcomes (PubChem)
ATXN viability: viability counter-screen for ATXN expression inhibitors; Potency, µM (highest dose often 56.7 µM), usual class: cytotoxic; AID 651635; S2 cells (HEK-293 line with an ATXN2-luciferase reporter) viability, CellTiter-Fluor protease fluorescence, 24 h; hit rate 0.49% among 400,000; note: nearly all actives have a fitted effect of over 40% in size
ATXN2 expr inh: inhibitors of ATXN2 expression; Potency, µM (series often up to 57 µM), for inactives: at the top dose activity change, negative = inhibition, hits mostly inhibitors; hit rate 0.72% among 360,000; HEK-293 ATXN2-luciferase reporter, luminescence, 24 h; note: % is set by controls: 0 for no effect and ±100 for the full control effect; nearly all actives have a fitted effect of over 55% in size
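ATXN2-luciferase reporter cells (luciferase flanked by upstream and downstream ATXN2 gene portions) were treated 24 h at 37 °C with compounds at up to 57 uM. SteadyGlo luminescence gave expression; GF-AFC fluorescence gave viability.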
KB-3-1 cytotox: kills parental KB-3-1 adenocarcinoma cells | KB-3-1 viability, CellTiter-Glo ATP luminescence, 72 h | hit rate 1.4% among 400,000 | Potency, µM (doses to about 46.1 µM), actives largely listed as cytotoxic; note: % is set by controls: 0 for no effect and ±100 for the full control effect; nearly all actives have a fitted effect of over 60% in size
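KB-3-1 parental drug-naive adenocarcinoma cells in DMEM/10% FBS, incubated 72 h at 37 C with pin-transferred compounds across a concentration series. Viability by CellTiter-Glo luminescence; concentration-response curves fitted after normalization.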
HepG2 tox: HepG2 cytotoxicity, counter-screen for TGF-b inhibitors; HepG2 CAGA-GFP viability, ATP luminescence, 18 h; hit rate 0.76% among 410,000; Potency, µM (top dose mostly 46.1 µM), inactives show top-dose activity change, negative = cytotoxicity, hits mostly cytotoxic; AID 588856
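CellTiter-Glo luminescence gave cytotoxicity after 18 hours at 37 degrees C. The cells were HepG2 CAGA-GFP in 1% FBS DMEM, stimulated with 500 pg/mL TGF-beta after compound addition. %Activity was normalised to no-cell wells (complete cell-killing) and DMSO (no toxicity), and curves were fitted and classified.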
KB-V1 MDR tox: KB-V1 MDR subline cytotoxicity. KB-V1 MDR cells viability, CellTiter-Glo, 72 h. hit rate 3.4% among 400,000. Potency, µM (top dose mostly 46.1 µM), hits mostly cytotoxic. AID 1347076; note: % is set by controls: 0 for no effect and ±100 for the full control effect; nearly all actives have a fitted effect of over 60% in size
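Cytotoxicity via CellTiter-Glo luminescence after 72 h compound exposure at 37 degrees C. Cells: drug-selected KB-V1 line, DMEM phenol-red free plus 10% FBS. Compounds tested at multiple concentrations; normalized data fitted to concentration-effect curves.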
TGFb inhibitor: inhibitors of TGF-b signaling. HepG2 CAGA-GFP TGF-b/SMAD3 reporter, GFP fluorescence, 18 h; TGF-beta stimulated, 500 pg/mL final. Potency, µM (top dose mostly 46.1 µM), for inactives: at the top dose activity, negative = inhibition, most hits filed as inhibitors. hit rate 1.2% among 410,000. AID 588855; note: % is set by controls: 0 for no effect and ±100 for the full control effect; nearly all actives have a fitted effect of over 65% in size
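Using HEPG2 CAGA-GFP reporter cells at 1000 cells/well, we pinned test compounds, stimulated with recombinant TGF-beta (500 pg/mL final) and measured total well GFP after 18 h.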
An asterisk follows results filed as active; i = inactive; ? = inconclusive; nt = no result shown. An excerpt weighted towards active compounds, which were near 5.9% of everything screened. Calls come from the whole dose curve; as a rule, active = well fitted curve in the direction sought with a large enough effect; inconclusive = small, poorly fitted or top-dose-only effect, or another doubt; inactive = no such curve, though single readings can be large; an effect the other way counts as inactive or inconclusive. Potency is the fitted concentration of half-maximal effect.

SMILES | ATXN viability | ATXN2 expr inh | KB-3-1 cytotox | HepG2 tox | KB-V1 MDR tox | TGFb inhibitor
COC(=O)[C@@H]1C[C@@H](NC(=O)c2cnsn2)CN1Cc1ccc(Cl)cc1 | i | nt | nt | nt | nt | nt
Cc1nc2c(OCc3ccc(C(F)(F)F)cc3)cccn2c1N(C)C(=O)CCC1CCCC1 | ? | 31.6µM* | ? | -92.0% | ? | ?
O=C(Cn1c(=O)c2cccn2c2ccc(F)cc21)N1CCN(c2ccccc2F)CC1 | nt | nt | nt | -20.2% | nt | 0.0%
CCCN(c1ccc(OCC)cc1)S(=O)(=O)c1ccc2c(c1)NC(=O)CO2 | i | -0.8% | ? | -4.1% | 1.64µM* | 3.5%
CCOc1cc(/C=N/NC(=O)c2nn(C)cc2Br)ccc1OCc1ccccc1 | i | -6.1% | i | -0.9% | 16.4µM* | 0.5%
COc1ccccc1N1CCN(C(=O)/C=C/c2cccc([N+](=O)[O-])c2)CC1 | i | -12.2% | i | -24.9% | i | -26.8%
CCC(C(=O)OCC(=O)c1c(N)n(CC(C)C)c(=O)n(C)c1=O)c1ccccc1 (stereo not given) | i | -16.8% | ? | -22.7% | ? | -23.7%
Clc1cccc(/C=N/Nc2nnc(Cl)c3ccccc23)c1 | i | -10.7% | i | -6.6% | i | ?
CC(C)Cc1nc2cc(NS(=O)(=O)N(C)C)cc(C(=O)N3CCN(c4ccccc4)CC3)c2n1C | i | nt | nt | nt | nt | nt
COc1ccc2c(CNCCc3ccccc3OC)c(C(=O)O)n(Cc3ccc(F)cc3Cl)c2c1 | ? | ? | 20.6µM* | -59.4% | i | ?
Cc1ccc(C(=O)CSc2nnc(-c3ccco3)o2)o1 | i | 24.7% | i | -12.6% | i | -13.7%
CCOC(=O)C1=C(C)N(c2ccccc2)C(=O)/C1=C\c1cccs1 | i | 1.9% | i | 5.5% | 18.4µM* | -1.4%
CCc1c(C)nc2ncnn2c1N1CCCC(C(=O)NCCc2ccccc2)C1 (stereo not given) | i | 21.6% | ? | -21.9% | 13µM* | 1.3%
COc1cccc(-n2c(-c3ccco3)nc3c(cnn3-c3ccc(C)cc3)c2=O)c1 | i | ? | ? | -31.3% | i | -29.8%
Cc1ccccc1C(=O)OCc1cc(=O)n2nc(C3CCCCC3)sc2n1 | i | 3.6% | i | 3.0% | i | -9.2%
CCOC(=O)/C(=C\c1cccc(O)c1)c1nc2sc(C)c(C)c2c(=O)[nH]1 | ? | 15.8µM* | ? | -60.9% | ? | ?
C/C(=N\O)c1ccc(OCC(=O)N2CCCCC2)cc1 | ? | 49.6% | nt | nt | nt | nt
COc1cc(=O)n2c(c1C(=O)N(C)Cc1nonc1C)CCN(Cc1ccccc1F)CC2 | i | nt | nt | nt | nt | nt
O=C(Cn1nc(C(F)(F)F)c2c1CCCC2)Nc1ccc(Br)cc1 | nt | nt | nt | -43.4% | nt | -10.1%
NC(=NCCc1ccccc1)NS(=O)(=O)c1ccc(F)cc1 | i | -7.6% | i | -13.0% | 16.4µM* | 8.7%
COc1ccc2ccc3c(c2c1)N=CC1(O3)N(C)c2ccccc2C1(C)C (stereo not given) | i | -9.1% | i | -48.2% | ? | 7.94µM*
CCOc1ccc(Nc2cc(C)nc3nncn23)cc1 | nt | nt | nt | -16.3% | nt | -27.9%
Cc1cc(Cl)ccc1OC(C)C(=O)N1CCCN(C(=O)C(C)Oc2ccc(Cl)cc2C)CC1 (stereo not given) | ? | ? | 13µM* | -4.8% | ? | ?
CC(C)C[C@H](NC(=O)c1[nH]cnc1C(=O)N[C@@H](Cc1ccccc1)C(=O)OCc1ccccc1)C(=O)OC(C)(C)C | i | -30.1% | i | -4.2% | ? | ?
COC(=O)c1ccc(Cn2c(C)c(C(=O)NCc3ccco3)sc2=O)o1 | i | 0.2% | i | -1.6% | i | 13.9%
SMILES | ATXN viability | ATXN2 expr inh | KB-3-1 cytotox | HepG2 tox | KB-V1 MDR tox | TGFb inhibitor
NC(N)=N/N=C/c1ccc(OCc2ccc(Cl)cc2)cc1 | 31.6µM* | ? | i | 10µM* | 20.6µM* | ?
COc1ccccc1CNCC(O)Cn1c2ccccc2c2ccccc21 (stereo not given) | nt | ? | ? | 11.2µM* | ? | ?
CC(C)C[C@H](NC(=O)c1[nH]cnc1C(=O)Nc1ccc(CNC(=O)OC(C)(C)C)cc1)C(=O)OCc1ccccc1 | ? | 28.2µM* | i | -42.0% | ? | ?
CCN(CCCNC(=O)C1CCC(=O)N1Cc1ccccc1Cl)c1cccc(C)c1 (stereo not given) | i | -8.0% | i | -5.9% | 6.51µM* | -21.9%
CCOc1ccc(C=NNC(=O)c2cccc3ccccc23)cc1OCC | i | 10.0% | i | 0.0% | 23.1µM* | -3.0%
CC(=O)C(C(c1ccccc1)c1c[nH]c2ccccc12)[N+](=O)[O-] (stereo not given) | i | nt | 7.31µM* | -37.2% | ? | ?
Cc1ccc2[nH]c3c(NCc4ccco4)ncnc3c2c1 | i | -15.6% | 13µM* | -25.8% | 18.4µM* | ?
Oc1ccc(/C=C/c2nc(-c3ccccc3O)n(-c3ccccc3)n2)cc1 | ? | -27.9% | i | -99.8% | ? | ?
CC1=Nc2cc(C(=O)NCCc3ccccc3)ccc2Sc2c(C)ccc(C)c21 | ? | -18.2% | 0.651µM* | -19.1% | 0.411µM* | 6.31µM*
COc1ccccc1Nc1cc2cc(Br)ccc2c(=O)[nH]1 | i | -17.2% | 7.31µM* | -34.3% | ? | ?
COc1ccc(/C=C(\C#N)C(=O)Nc2cc(C)c(Cl)cc2OC)cc1O | i | nt | 20.6µM* | -4.8% | i | 5.5%
O=C(NCCn1cc(SCc2cccc(F)c2)c2ccccc21)c1cccc(C(F)(F)F)c1 | ? | 0.0% | i | -48.1% | 20.6µM* | ?
O=C1C(=Cc2ccc(F)cc2)CCc2ccccc21 | i | 36.3% | i | nt | i | nt
CCc1ccccc1NC(=O)C1CCN(S(=O)(=O)c2cn(C)cn2)CC1 | nt | nt | nt | 0.1% | nt | 1.0%
